The source of these data is PubChem BioAssay (Tox21).

Records with an inconclusive call do not appear. The source made the active and inactive calls. Unless noted, calls follow the shape of the full dose curve.

Test [1] concerns the target Gonadotropin-releasing hormone receptor (Homo sapiens) (UniProt P30968). As to the kind of experiment: Human gonadotropin-releasing hormone receptor (GnRHR) small molecule agonists, calcium flux assay in GnRHR-HEK293 cells (AID 1920063). Also: nearly all actives have a fitted effect of over 35% in size. A digest of the protocol: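 Tox21-format agonist screen using human GnRHR-expressing HEK293 cells and a fluorescent calcium dye; kinetic 3-min fluorescence reading after compound addition, 15-point concentration series run in triplicate.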
(In general: Calcium assays in cells follow changes in intracellular calcium, usually with a dye or a luminescent sensor.)

The target in test [2] is KiSS-1 receptor (Homo sapiens) (UniProt Q969F8). In words: Human kisspeptin (KISS1R) small molecule agonists, calcium flux assay in KISS1R-HEK293 cells (AID 1920064; active = well fitted activation curve with a large enough effect in the repeat runs). A digest of the protocol: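 Intracellular calcium mobilization in KISS1R-HEK293 cells was recorded by fluorescence (Ex/Em 480/540) for 3 min following compound addition to cells pre-loaded 1 h with calcium dye.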
Sequence of KiSS-1 receptor (Homo sapiens) (Q969F8 whole entry, looked up): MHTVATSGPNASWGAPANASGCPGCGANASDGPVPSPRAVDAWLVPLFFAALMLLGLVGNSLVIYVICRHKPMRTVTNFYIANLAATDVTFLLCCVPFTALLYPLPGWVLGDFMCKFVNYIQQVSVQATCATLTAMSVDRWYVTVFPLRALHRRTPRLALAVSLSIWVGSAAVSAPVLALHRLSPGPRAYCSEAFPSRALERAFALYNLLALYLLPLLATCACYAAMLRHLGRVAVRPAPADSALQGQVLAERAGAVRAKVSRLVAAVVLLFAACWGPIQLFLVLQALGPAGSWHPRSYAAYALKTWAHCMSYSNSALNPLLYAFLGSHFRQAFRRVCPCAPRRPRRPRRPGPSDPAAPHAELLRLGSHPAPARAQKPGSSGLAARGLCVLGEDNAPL

Test [3] in a line: G protein-coupled receptor (GPCR) small molecule agonists, calcium flux assay: HEK293 wild type cell line counter screen (AID 1920065). The method, boiled down:
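In this agonist-mode screen, ATP is the positive control and DMSO the vehicle. Cells grow 18 h before a 1 h dye incubation at 37 C; signal is taken at Ex/Em 480/540 over 3 min.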

Test [4] is described as follows: p53 small molecule agonists, cell-based qHTS assay with rat liver microsomes (AID 1963578). Also: potency is read from the fitted curve at half-maximal effect. The method, boiled down: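 Each plate received p53RE-bla cells, then compound, then rat liver microsomes and NADPH (both 0.5 mg/mL final). Plates were held 16 h at 37 C, and beta-lactamase activity was detected with LiveBLAzer over 2 h.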
Test [5] is described as follows: p53 small molecule agonists, cell-based qHTS assay with human liver microsomes: qHTS cell viability counter screen (AID 1963579). Also: nearly all actives have a fitted effect of over 45% in size. Also: potency is read from the fitted curve at half-maximal effect. A digest of the protocol: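 Tox21 library compounds, delivered from DMSO stocks, were tested on p53RE-bla cells together with 0.5 mg/mL human liver microsomes and 0.5 mg/mL NADPH (final) over 16 h at 37 C; CellTiter-Glo luminescence served as the cytotoxicity measure.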
Background: Quantitative high-throughput screening tests each substance at several concentrations.

A short description of test [6]: p53 small molecule agonists, cell-based qHTS assay with rat liver microsomes: qHTS cell viability counter screen (AID 1963580). Also: nearly all actives have a fitted effect of over 45% in size. A digest of the protocol:
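p53RE-bla HCT-116 cells were exposed 16 h at 37 C to compounds with rat liver microsomes (0.5 mg/mL) and NADPH (0.5 mg/mL). Viability was measured in the same wells as ATP content by CellTiter-Glo luminescence.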

A short description of test [7]: p53 small molecule agonists, cell-based qHTS assay: qHTS cell viability counter screen (AID 1963581). Also: nearly all actives have a fitted effect of over 45% in size. The method, boiled down:
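Compounds are pinned onto HCT-116 p53RE-bla cells and left 16 h at 37 C. Following the reporter FRET read, ATP is quantified by CellTiter-Glo luminescence after 30 min at room temperature.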

Test [8] in a line: p53 small molecule agonists, cell-based qHTS assay (AID 1963582; active = well fitted activation curve with a large enough effect in the signal ratio in the repeat runs, not every such curve was filed as active; the % refers to the signal ratio). A digest of the protocol:
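Agonist activity was scored from beta-lactamase FRET fluorescence in p53RE-bla cells treated 16 h at 37 C with compounds in DMSO, substrate incubation being 2 h at room temperature.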

The target of test [9] is 5-hydroxytryptamine receptor 2A (Homo sapiens) (UniProt P28223). In words: 5-hydroxytryptamine receptor 2A (HTR2A) small molecule antagonists, cell-based qHTS assay (AID 1963586). Also: nearly all actives have a fitted effect of over 45% in size. Also: potency is read from the fitted curve at half-maximal effect. The method, boiled down:
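Antagonist-mode intracellular calcium assay: DOI (4 nM) added after 5 min compound pre-incubation at room temperature to dye-loaded HTR2A-CHO cells. Fluorescence followed for 3 min, sampled every second.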

Test [10] shares this target. As to the kind of experiment: 5-hydroxytryptamine receptor 2A (HTR2A) small molecule agonists, cell-based qHTS assay (AID 1963587). Also: nearly all actives have a fitted effect of over 30% in size. A digest of the protocol:
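CHO cells stably expressing human HTR2A, plated 18 h, loaded with calcium dye 1 h at 37 C. Agonist mode: compounds added and intracellular calcium fluorescence recorded kinetically for 2 min at 1 sec intervals.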

In test [11] the target is Muscarinic acetylcholine receptor M1 (Homo sapiens) (UniProt P11229). In words: Cholinergic receptor muscarinic 1 (CHRM1) small molecule antagonists, cell-based qHTS assay (AID 1963588). Also: nearly all actives have a fitted effect of over 40% in size. The method, boiled down:
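CHRM1-CHO calcium-flux assay, antagonist mode. Cells were seeded 18 h, dye-loaded 1 h at 37 C and given compound for 5 min at RT, then acetylcholine was added at 50nM. FDSS fluorescence was read 3 min; 15 concentrations, three runs.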

The target is the same in test [12]. As to the kind of experiment: Cholinergic receptor muscarinic 1 (CHRM1) small molecule agonists, cell-based qHTS assay (AID 1963589). Also: nearly all actives have a fitted effect of over 35% in size. The method, boiled down: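 Stable CHRM1-CHO cells (human receptor) were incubated 18 h, dye-loaded for 1 h at 37 C and exposed to test compounds for agonist activity, with calcium-dependent fluorescence followed kinetically.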

Test [13] in a line: cAMP Responsive Elements (CRE) small molecule agonists, cell-based qHTS assay (AID 1963590). A digest of the protocol:
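FRET-based beta-lactamase readout (LiveBLAzer B/G, 2 h RT) quantified CRE activation in HEK 293T CRE-bla cells after 3 h treatment with DMSO-dissolved compounds.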

Test [14] is described as follows: cAMP Responsive Elements (CRE) small molecule antagonists, cell-based qHTS assay (AID 1963591; active = well fitted inhibition curve with a large enough effect in the signal ratio in the repeat runs, not every such curve was filed as active; the % refers to the signal ratio). A digest of the protocol: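 qHTS in CRE-bla HEK 293T cells: compound in DMSO, then 0.25 uM NKH477 (final), 3 h at 37 °C/5% CO2; beta-lactamase FRET read-out after 2 h substrate incubation.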
Test [15] deals with Beta-2 adrenergic receptor (Homo sapiens) (UniProt P07550). In words: Adrenergic beta2 receptor (ADRB2) small molecule antagonists, cell-based qHTS assay (AID 1963592). Also: nearly all actives have a fitted effect of over 50% in size. Also: potency is read from the fitted curve at half-maximal effect. The method, boiled down: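 Cells (CHO, stable ADRB2 overexpression) incubated 18-20hr at 37C; compounds added from DMSO; agonist mix (1nM isoproterenol, 100uM IBMX, 25uM Ro-20-1724) added; 0.5hr RT; d2-cAMP and anti-cAMP-cryptate added; 1hr RT; 665/615 nm read.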
Sequence of Beta-2 adrenergic receptor (Homo sapiens) (P07550 whole entry, looked up): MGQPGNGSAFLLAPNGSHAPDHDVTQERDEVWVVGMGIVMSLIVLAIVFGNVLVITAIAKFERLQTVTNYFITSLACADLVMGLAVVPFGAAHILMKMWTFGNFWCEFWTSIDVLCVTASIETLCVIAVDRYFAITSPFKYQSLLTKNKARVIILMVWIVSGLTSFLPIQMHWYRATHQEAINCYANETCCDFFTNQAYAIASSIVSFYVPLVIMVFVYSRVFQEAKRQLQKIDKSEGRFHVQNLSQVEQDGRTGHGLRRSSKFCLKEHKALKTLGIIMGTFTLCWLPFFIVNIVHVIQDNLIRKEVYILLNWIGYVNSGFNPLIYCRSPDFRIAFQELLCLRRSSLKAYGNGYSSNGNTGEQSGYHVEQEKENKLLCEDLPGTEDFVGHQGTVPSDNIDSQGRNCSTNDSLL

For test [16] the target is unchanged. As to the kind of experiment: Adrenergic beta2 receptor (ADRB2) small molecule agonists, cell-based qHTS assay (AID 1963593).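 Also: CHO cells stably overexpressing human ADRB2.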 The method, boiled down:
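CHO cells stably over-expressing ADRB2 were plated overnight at 37C, then dosed with compounds plus a stimulation mix containing 100uM IBMX and 25uM Ro-20-1724 for 0.5hr at room temperature. cAMP was measured by HTRF competition, 1hr.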

Test [17] concerns the target D(2) dopamine receptor (Homo sapiens) (UniProt P14416). In words: Dopamine D2 receptor (DRD2) small molecule agonists, cell-based qHTS assay (AID 1963594). Also: nearly all actives have a fitted effect of over 35% in size. The method, boiled down:
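HEK293 cells stably expressing human DRD2, pre-treated with PDE inhibitor Ro20-1724 (0.1 mM final) and compound 10 min at room temperature, then stimulated with NKH477 (200nM […]) for 30 min. cAMP read by HTRF (665/620 nm).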

The target is the same in test [18]. As to the kind of experiment: Dopamine D2 receptor (DRD2) small molecule antagonists, cell-based qHTS assay (AID 1963595; active = well fitted inhibition curve with a large enough effect in the signal ratio in the repeat runs, with a control signal flat; the % refers to the signal ratio; also: potency is read from the fitted curve at half-maximal effect). A digest of the protocol: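 Readout: HTRF cAMP, cAMP-d2 competing with cellular cAMP for anti-cAMP cryptate, read after 1 h. Cells: DRD2-HEK293. Conditions: 0.1 mM Ro20-1724, 12 nM quinpirole, 200 nM NKH477, 30 min RT.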
Test [19] can be described thus: p53 small molecule agonists, cell-based qHTS assay with human liver microsomes (AID 1963577).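 Also: p53 response element beta-lactamase reporter cells with liver microsomes plus NADPH.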 The method, boiled down:
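Metabolically competent format: test substances, human liver microsomes and NADPH (both 0.5 mg/mL final) incubated with p53RE-bla cells 16 h at 37 C. Beta-lactamase reporter signal then quantified by fluorescence.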

Sequence of D(2) dopamine receptor (Homo sapiens) (P14416 whole entry, looked up): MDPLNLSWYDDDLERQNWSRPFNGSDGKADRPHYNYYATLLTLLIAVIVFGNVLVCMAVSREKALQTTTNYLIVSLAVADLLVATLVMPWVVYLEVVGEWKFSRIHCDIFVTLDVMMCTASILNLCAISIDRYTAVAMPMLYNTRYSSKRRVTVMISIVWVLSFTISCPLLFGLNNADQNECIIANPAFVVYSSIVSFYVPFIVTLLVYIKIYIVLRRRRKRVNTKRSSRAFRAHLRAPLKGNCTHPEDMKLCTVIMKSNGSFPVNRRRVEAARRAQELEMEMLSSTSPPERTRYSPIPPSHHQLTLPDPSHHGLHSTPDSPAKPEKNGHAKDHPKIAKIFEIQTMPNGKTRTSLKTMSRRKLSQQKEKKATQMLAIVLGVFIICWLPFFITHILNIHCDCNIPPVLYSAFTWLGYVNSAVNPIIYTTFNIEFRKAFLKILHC
Sequence of 5-hydroxytryptamine receptor 2A (Homo sapiens) (P28223 whole entry, looked up): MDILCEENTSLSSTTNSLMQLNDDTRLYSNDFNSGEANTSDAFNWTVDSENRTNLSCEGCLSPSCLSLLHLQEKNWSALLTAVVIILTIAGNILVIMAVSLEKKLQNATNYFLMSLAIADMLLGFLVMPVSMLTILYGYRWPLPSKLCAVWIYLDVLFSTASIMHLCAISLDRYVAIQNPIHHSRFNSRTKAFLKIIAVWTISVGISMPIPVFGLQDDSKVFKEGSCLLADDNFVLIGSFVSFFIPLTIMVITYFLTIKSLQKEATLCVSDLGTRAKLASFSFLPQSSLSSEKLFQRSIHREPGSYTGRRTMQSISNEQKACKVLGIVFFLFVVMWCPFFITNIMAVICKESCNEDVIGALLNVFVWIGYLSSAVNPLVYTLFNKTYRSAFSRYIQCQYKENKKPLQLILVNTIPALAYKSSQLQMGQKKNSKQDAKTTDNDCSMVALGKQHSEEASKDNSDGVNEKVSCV
Sequence of Muscarinic acetylcholine receptor M1 (Homo sapiens) (P11229 whole entry, looked up): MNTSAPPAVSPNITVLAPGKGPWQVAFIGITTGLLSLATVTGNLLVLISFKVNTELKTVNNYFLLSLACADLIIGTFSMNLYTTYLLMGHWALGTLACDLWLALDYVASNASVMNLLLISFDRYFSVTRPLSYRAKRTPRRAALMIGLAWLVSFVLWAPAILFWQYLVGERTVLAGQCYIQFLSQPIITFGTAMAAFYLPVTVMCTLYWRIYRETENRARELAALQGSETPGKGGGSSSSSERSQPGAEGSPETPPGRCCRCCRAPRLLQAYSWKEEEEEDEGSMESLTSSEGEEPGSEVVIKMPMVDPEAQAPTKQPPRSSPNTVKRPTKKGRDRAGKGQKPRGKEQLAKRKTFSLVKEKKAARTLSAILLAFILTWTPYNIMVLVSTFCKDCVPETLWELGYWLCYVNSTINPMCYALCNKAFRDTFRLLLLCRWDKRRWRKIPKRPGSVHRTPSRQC
Sequence of Gonadotropin-releasing hormone receptor (Homo sapiens) (P30968 whole entry, looked up): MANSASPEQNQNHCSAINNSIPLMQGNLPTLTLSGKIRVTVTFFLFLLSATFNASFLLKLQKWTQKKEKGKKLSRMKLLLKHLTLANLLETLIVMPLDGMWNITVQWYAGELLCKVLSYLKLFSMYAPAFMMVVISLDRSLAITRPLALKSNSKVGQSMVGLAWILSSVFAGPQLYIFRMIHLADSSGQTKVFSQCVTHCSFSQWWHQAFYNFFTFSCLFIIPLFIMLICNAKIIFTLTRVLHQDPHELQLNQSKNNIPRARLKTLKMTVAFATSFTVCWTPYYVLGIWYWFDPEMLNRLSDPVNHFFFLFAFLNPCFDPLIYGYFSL

Regarding `Cc1ccc(Cl)c(N)c1Cl`, the Potency entry in test [1], in test [2], in test [3], in test [4], in [6] and in test [7] was “inactive” throughout. The Potency entry in [8], in [9], in [10], in [11], in test [12] and in [13] was “inactive” each time. The Potency result in test [14], in test [15], in test [16], in test [17] and in [18] was “inactive” throughout. Besides, in [5], the Potency was 18.2 µM (active).
Take `Cc1cc2c(cc1C(F)(F)F)N(C(=O)Nc1ccc(Oc3cccnc3C)nc1)CC2`: the Potency entry in test [1], in test [2], in test [3], in test [19], in test [5] and in test [6] was “inactive” each time. For the same molecule, the Potency entry in [7], in test [10], in test [11] and in [17] was “inactive” throughout. Besides, the Potency is 27.7 µM (active) in [15] and 6.2 µM (active) in [18].
For the molecule `CN1CCC(N(Cc2cccs2)c2ccccc2)CC1`, the Potency entry in test [1], in test [2], in test [3], in [5], in [7] and in test [10] was “inactive” throughout. The Potency result in test [11], in test [12], in test [13], in test [14] and in test [15] was “inactive” each time. Moreover, in test [9], the Potency is 0.365 µM (active).
Consider `O=S(=O)(O)c1ccccc1/C=C/c1ccc(-c2ccc(/C=C/c3ccccc3S(=O)(=O)O)cc2)cc1`, for which the Potency result in test [1], in [2], in test [3], in test [5], in [6] and in [7] was “inactive” throughout. Also, the Potency entry in test [9], in test [15], in test [17] and in test [18] was “inactive” throughout. The Potency in [4] was 11.7 µM (active).
For `CCCCO`, the Potency result in [1], in test [2], in test [3], in test [19], in test [5] and in test [6] was “inactive” throughout. The Potency entry in test [7], in test [8], in [9], in test [10], in test [11] and in test [13] was “inactive” in each case. Also, the Potency entry in test [15], in test [17] and in test [18] was “inactive” in each case.
On to `CN(C/C=C/C#CC(C)(C)C)Cc1cccc2ccccc12`, for which the Potency entry in test [1], in test [2], in test [3], in [19], in test [5] and in test [7] was “inactive” each time. Besides, the Potency entry in test [15], in test [16] and in test [17] was “inactive” throughout.
Consider `CCc1nn(CCCN2CCN(c3cccc(Cl)c3)CC2)c(=O)n1CCOc1ccccc1`, for which the Potency result in test [1], in test [2], in test [3], in test [6], in test [7] and in test [10] was “inactive” in each case.
On to `O=C(O)COCCN1CCN(C(c2ccccc2)c2ccc(Cl)cc2)CC1` (configuration not stated), for which the Potency entry in [1], in [2], in test [3], in test [7], in test [8] and in [9] was “inactive” throughout. The Potency result in [10], in [12], in [13], in test [14], in test [15] and in test [17] was “inactive” in each case.
Turning to `O=C(OCC(O)CO)c1ccccc1Nc1ccnc2cc(Cl)ccc12` (configuration not stated), the Potency entry in test [1], in test [2], in [3], in [5], in test [6] and in test [7] was “inactive” throughout. Besides, the Potency entry in test [9], in [10], in test [12], in test [16], in [17] and in test [18] was “inactive” throughout.
